Five compounds from PubChem BioAssay can be followed below.

One assay addresses Albumin (Bos taurus) (UniProt P02769). The assay can be described thus: compounds binding labelled BSA control protein – biochemical, small-molecule microarray, Alexa647 label, 635/667 nm fluorescence, artefact control for SMM control protein annotation, profiling panel (AID 1118).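 Note: score merges 667 nm emission intensity and signal-to-noise per printed compound spot.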 The note with it: BSA-A647 binding, fluorescence 635 nm, higher = more signal.
A short description of assay [1]: probe aXIP binding to arrayed compounds – biochemical, NeuroSMM set, 635/667 nm fluorescence, primary screen (AID 1119).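 Note: probe is the protein aXip251-270 applied at 1 µg/mL to compound-printed slides; binding of probe to printed compounds measured as 667 nm fluorescence plus signal to noise.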 The following applies: small-molecule microarray, higher = more signal, called active from +8 up or from −8 down.
A short description of assay [2]: probe aNOTCH3 binding on compound microarray – biochemical, small-molecule microarray, 635/667 nm fluorescence, primary screen (AID 1120).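 Note: probe is a biotin-tagged antibody raised against NOTCH3 rather than NOTCH3 protein; score merges spot fluorescence near 667 nm with spot signal to noise.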 The following applies: higher = more signal.
Assay [3] can be described thus: probe aNOTCH2 binding on compound microarray – biochemical, small-molecule microarray, 635/667 nm fluorescence, primary screen (AID 1121).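 Note: score merges feature fluorescence read at 667 nm with its signal to noise.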 The following applies: higher = more signal.
For assay [4], the target named is Carbonic anhydrase 2 (Homo sapiens) (UniProt P00918). The assay can be described thus: compounds binding carbonic anhydrase 2 – biochemical, small-molecule microarray, Alexa647-labelled CAII, profiling panel (AID 1122). The following applies: CAII-A647 binding fluorescence, higher = more signal.
A short description of assay [5]: COS7 lysate on small-molecule microarray, probe aHis, 635 nm (AID 1123).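 Note: z-score combines 667nm fluorescence intensity with signal-to-noise per printed compound spot.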 The note with it: COS7 cell lysate, fluorescence, higher = more signal.
A short description of assay [6]: probe aLAP1 signal on lysate-treated microarray – cell lysate, small-molecule microarray, COS7 lysate, primary screen (AID 1124).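 Note: lysate comes from COS7 cells expressing LAP1 and is applied at 0.3 µg/mL; score merges spot fluorescence near 667 nm with signal-to-noise over triplicate slides.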 The note with it: probe aLAP1, fluorescence, higher = more signal.
The test system of the next assay is Sam68 (KHDRBS1). The assay can be described thus: compounds binding KHDRBS1 protein – biochemical, small-molecule microarray, 635 nm fluorescence, primary screen (AID 1125).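 Note: score merges 667 nm channel intensity with signal to noise over triplicate slides.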 The note with it: higher = more signal.
The subject of assay [7] is Chordin-like protein 2 (CHRDL2). The assay can be described thus: compounds binding chordin-like 2 – biochemical, small-molecule microarray, 635 nm fluorescence, primary screen (AID 1126).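 Note: printed compound slides probed with Chrdl2 protein at 4 µg/mL for 1 h at 4 C; score merges 667 nm emission intensity with signal to noise over three replicate slides.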 The following applies: fluorescence 635 nm, higher = more signal.
Assay [8] deals with Concanavalin-A (Canavalia ensiformis) (UniProt P02866). The assay can be described thus: compounds binding concanavalin A lectin – biochemical, small-molecule microarray, Alexa647 label, 635 nm, artefact control for SMM control protein annotation, primary screen (AID 1127).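 Note: z combines 667 nm emission intensity with signal-to-noise across three replicate slides.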 The following applies: ConA-A647 binding fluorescence, higher = more signal.
The nature of assay [9]: compounds binding Alexa647 anti-His antibody – biochemical, small-molecule microarray, 635 nm fluorescence, artefact control for SMM control protein annotation, primary screen (AID 1128).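 Note: score merges feature fluorescence with signal-to-noise for each printed compound spot.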 The note with it: higher = more signal.
Assay [10] has as its system Human papillomavirus type 1a E7 protein (residues 1-88). The assay can be described thus: HPV1a E7 small-molecule binders, primary screen, biochemical, small-molecule microarray, residues 1-88, 635 nm (AID 1129). The following applies: small-molecule microarray binding, fluorescence 635 nm; higher = more signal.
The target of assay [11] is Focal adhesion kinase 1 (Homo sapiens) (UniProt Q05397). The assay can be described thus: PTK2 protein binding on printed compound slides – biochemical, small-molecule microarray, 635/667 nm fluorescence, BSA, DTT, primary screen (AID 1130).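 Note: composite of spot emission at 667 nm and signal to noise over triplicate slides.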 The following applies: 635 nm fluorescence, higher = more signal.
Assay [12] deals with Fibrinogen (Alexa647-labelled). The assay can be described thus: Alexa647-fibrinogen binding to printed small molecules – biochemical, small-molecule microarray, 635/667 nm fluorescence, artefact control for SMM control-protein annotation, profiling panel (AID 1131).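 Note: z-score merges 667 nm fluorescence with per-spot signal-to-noise over triplicate slides.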 The note with it: fibrinogen-A647 binding fluorescence, higher = more signal.
The target in assay [13] is Follistatin (Homo sapiens) (UniProt P19883). The assay can be described thus: FST protein binding to printed compounds – biochemical, small-molecule microarray, 635/667 nm fluorescence, primary screen (AID 1132). The note with it: 635 nm fluorescence, higher = more signal.
Assay [14] addresses Fibroblast growth factor 2 (Homo sapiens) (UniProt P09038). The assay can be described thus: basic fibroblast growth factor binding to printed compounds – biochemical, small-molecule microarray, 635/667 nm fluorescence, primary screen (AID 1133). The following applies: FGF2, fluorescence 635/667, higher = more signal.
A short description of assay [15]: JC-1 mitochondrial potential readout, lung cancer cells – cell-based, A549, JC-1 fluorescence, basal, 24 h, 100 nL, profiling panel (AID 1138).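 Note: A549 lung adenocarcinoma cells under basal conditions with no added stimulus; test concentration not given here.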 The following applies: higher = more signal.
Another assay relates to Lefty1. The assay can be described thus: Lefty1 protein binding to printed compounds – biochemical, small-molecule microarray, 635/667 nm fluorescence, primary screen (AID 1139). The note with it: fluorescence 635/667, higher = more signal.
The subject of assay [16] is wheat germ agglutinin (Triticum aestivum), Alexa647-labelled. The assay can be described thus: Alexa647-WGA lectin binding to printed small molecules – biochemical, small-molecule microarray, 635/667 nm fluorescence, artefact control for SMM control-protein annotation, profiling panel (AID 1140).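 Note: score merges 667 nm feature emission with signal to noise over triplicate slides.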 The note with it: WGA-A647 binding, 635 nm fluorescence, higher = more signal.

For assay [17], the target named is Luciferin 4-monooxygenase (Photinus pyralis) (UniProt P08659). The assay can be described thus: inhibition of purified Photinus pyralis luciferase – biochemical, luminescence, purified enzyme, 2006 set, primary screen (AID 1141).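 Note: cell-free assay with purified firefly luciferase at 100 ng per well in PBS; test concentration not given here.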 The note with it: purified firefly luciferase, SteadyGlo luminescence, 30 min; higher = more signal, called active from +8 up or from −8 down.

The source made the active and inactive calls.

Chain of Focal adhesion kinase 1 (Homo sapiens) (Q05397 whole entry, looked up): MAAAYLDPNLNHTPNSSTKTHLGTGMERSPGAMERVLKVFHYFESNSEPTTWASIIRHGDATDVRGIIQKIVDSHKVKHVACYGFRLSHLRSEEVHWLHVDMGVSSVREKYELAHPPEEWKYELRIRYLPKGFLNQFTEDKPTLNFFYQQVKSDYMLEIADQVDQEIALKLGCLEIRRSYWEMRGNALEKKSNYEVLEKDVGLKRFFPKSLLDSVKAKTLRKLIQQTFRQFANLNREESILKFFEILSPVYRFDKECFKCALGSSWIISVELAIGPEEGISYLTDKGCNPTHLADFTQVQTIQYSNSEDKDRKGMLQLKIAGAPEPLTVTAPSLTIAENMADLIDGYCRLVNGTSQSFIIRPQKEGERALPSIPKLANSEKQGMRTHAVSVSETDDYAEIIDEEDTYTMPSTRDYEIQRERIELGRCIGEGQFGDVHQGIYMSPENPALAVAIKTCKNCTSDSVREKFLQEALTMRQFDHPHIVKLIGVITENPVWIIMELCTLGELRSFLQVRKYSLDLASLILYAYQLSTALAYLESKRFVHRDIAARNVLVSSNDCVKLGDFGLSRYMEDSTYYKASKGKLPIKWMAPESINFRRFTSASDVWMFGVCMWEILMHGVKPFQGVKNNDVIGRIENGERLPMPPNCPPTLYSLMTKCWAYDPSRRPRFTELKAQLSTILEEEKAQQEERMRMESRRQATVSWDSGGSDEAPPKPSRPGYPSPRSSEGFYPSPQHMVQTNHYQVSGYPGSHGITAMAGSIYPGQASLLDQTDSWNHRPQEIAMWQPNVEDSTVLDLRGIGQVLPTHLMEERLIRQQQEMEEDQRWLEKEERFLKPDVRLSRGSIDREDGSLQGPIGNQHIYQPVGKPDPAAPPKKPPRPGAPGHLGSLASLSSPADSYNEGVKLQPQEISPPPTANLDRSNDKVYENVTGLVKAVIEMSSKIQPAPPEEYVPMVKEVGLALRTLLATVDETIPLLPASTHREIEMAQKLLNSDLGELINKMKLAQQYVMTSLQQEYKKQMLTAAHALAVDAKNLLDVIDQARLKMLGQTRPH
Chain of Follistatin (Homo sapiens) (P19883 whole entry, looked up): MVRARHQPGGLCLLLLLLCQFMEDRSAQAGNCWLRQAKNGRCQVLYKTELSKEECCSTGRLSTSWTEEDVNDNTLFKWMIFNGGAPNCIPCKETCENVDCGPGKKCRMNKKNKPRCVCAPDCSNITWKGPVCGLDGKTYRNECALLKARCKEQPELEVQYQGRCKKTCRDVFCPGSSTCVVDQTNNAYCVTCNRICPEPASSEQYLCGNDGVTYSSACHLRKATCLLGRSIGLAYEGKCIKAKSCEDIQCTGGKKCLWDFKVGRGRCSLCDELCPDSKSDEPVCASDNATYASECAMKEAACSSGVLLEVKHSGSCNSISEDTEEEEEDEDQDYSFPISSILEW
Chain of Luciferin 4-monooxygenase (Photinus pyralis) (P08659 whole entry, looked up): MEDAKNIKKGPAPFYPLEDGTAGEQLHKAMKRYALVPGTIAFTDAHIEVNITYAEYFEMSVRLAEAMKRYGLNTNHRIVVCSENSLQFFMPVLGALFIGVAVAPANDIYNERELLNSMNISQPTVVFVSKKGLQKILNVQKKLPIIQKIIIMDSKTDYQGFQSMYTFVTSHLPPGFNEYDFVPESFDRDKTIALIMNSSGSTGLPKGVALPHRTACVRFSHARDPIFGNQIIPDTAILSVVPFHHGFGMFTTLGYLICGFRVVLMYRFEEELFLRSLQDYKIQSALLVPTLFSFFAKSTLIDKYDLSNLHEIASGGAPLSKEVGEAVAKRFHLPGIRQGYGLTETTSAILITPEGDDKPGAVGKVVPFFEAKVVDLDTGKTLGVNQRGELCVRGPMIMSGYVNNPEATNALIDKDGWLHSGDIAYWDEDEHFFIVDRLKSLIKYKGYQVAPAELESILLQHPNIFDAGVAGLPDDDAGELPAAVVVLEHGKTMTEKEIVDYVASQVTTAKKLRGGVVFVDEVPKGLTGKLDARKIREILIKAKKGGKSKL
Chain of Fibroblast growth factor 2 (Homo sapiens) (P09038 whole entry, looked up): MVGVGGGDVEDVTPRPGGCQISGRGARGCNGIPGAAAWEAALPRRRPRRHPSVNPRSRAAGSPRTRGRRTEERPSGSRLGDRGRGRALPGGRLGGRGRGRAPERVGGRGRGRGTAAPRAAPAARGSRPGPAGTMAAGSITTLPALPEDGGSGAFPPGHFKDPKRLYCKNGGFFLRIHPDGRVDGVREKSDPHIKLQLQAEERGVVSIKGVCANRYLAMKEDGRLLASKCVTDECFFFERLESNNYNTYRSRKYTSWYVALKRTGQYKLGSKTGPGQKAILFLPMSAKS
Chain of Albumin (Bos taurus) (P02769 whole entry, looked up): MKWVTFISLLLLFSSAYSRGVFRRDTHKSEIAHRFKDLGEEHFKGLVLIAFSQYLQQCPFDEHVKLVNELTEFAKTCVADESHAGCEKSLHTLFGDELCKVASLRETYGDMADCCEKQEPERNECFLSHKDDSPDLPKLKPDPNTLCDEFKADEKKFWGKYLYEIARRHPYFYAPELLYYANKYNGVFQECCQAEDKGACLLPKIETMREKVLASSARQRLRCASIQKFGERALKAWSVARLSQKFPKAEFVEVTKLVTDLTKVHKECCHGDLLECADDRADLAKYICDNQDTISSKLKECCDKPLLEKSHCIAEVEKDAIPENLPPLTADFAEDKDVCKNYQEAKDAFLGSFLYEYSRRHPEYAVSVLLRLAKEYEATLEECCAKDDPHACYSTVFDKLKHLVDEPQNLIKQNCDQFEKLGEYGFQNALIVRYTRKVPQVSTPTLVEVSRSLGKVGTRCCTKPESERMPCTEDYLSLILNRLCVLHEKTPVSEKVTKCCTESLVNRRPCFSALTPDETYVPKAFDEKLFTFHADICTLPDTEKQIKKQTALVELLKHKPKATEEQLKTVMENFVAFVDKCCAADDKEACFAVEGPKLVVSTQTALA
Chain of Concanavalin-A (Canavalia ensiformis) (P02866 whole entry, looked up): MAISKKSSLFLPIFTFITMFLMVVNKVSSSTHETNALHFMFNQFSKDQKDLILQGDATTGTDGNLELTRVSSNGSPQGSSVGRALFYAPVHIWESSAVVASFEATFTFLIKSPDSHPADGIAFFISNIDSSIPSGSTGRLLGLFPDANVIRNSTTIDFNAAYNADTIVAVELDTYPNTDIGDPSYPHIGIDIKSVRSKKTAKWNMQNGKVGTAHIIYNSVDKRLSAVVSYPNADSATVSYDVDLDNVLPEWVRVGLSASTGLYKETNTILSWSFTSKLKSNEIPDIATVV

`COc1ccc(C(=O)Nc2cccc(CN3C(=O)[C@@]4(O[C@@H](CCO)[C@H]([Si](C)(C)c5ccc(OC)cc5)[C@H]4C)c4ccccc43)c2)cc1`: the composite z-score with Albumin (Bos taurus) was 0.558; in assay [2], -0.0343; in [3], -0.14; in assay [4], 0.211; in [5], 0.421; in [6], 0.0002. Besides, the composite z-score is 1.18 with Sam68 (KHDRBS1); -0.143 in [7]; 1.01 in [8]; 0.338 in [9]; 1.07 in assay [10]; -0.177 in [11]. The composite z-score is 0.795 in assay [12]; 1 in [13]; -0.169 in assay [14]; 0.143 in the assay on Lefty1; 0.327 in [16]. Besides, the composite Z-score in [1] was -0.0927 (inactive). The z-score was -1.29 in assay [15] and -1.96 (inactive) in assay [17].
Regarding `[N-]=[N+]=NCc1ccccc1C[C@@]1(C(=O)O)N=C(c2ccc(OCCCO)cc2)O[C@@H]1c1ccccc1`, the composite z-score with Albumin (Bos taurus) was 0.433; in [2], -0.133; in [3] it was 0.0278; in assay [4], 0.658; in assay [5], 1.53; in assay [6], 1.48. In addition, the composite z-score was 0.782 in the assay with Sam68 (KHDRBS1); -1.24 in assay [7]; 0.933 in [8]; 0.822 in assay [9]; 0.998 in [10]; 0.829 in [11]. Besides, the composite z-score was 0.808 in [12]; 0.322 in [13]; -0.41 in assay [14]; -0.771 in the assay on Lefty1; 1.1 in assay [16]. Besides, the composite Z-score in [1] is 0.114 (inactive). The z-score in assay [15] is 1.34; in [17], -1.05 (inactive).
For the compound `O=C1O[C@H](c2ccccc2)[C@H](c2ccccc2)N2[C@H]1[C@@H](C(=O)Nc1nc3ccccc3s1)[C@]1(C(=O)Nc3ccc(C#CCCO)cc31)[C@H]2c1ccccc1OCCO`, the composite z-score with Albumin (Bos taurus) was 0.596; in [2], 0.0695; in assay [3] it was -0.0155; in assay [4], 0.671; in assay [5] it was 2.43; in assay [6], 0.849. The composite z-score is 1.31 with Sam68 (KHDRBS1); -0.0204 in assay [7]; 1.18 in assay [8]; 1.42 in assay [9]; 1.2 in assay [10]; 0.705 in assay [11]. Further, the composite z-score stood at 0.89 in assay [12]; 1.09 in [13]; 0.479 in assay [14]; 0.287 in the assay on Lefty1; 1.3 in assay [16]. The composite Z-score in [1] is 0.231 (inactive). Also, the z-score is -1.93 in assay [15] and -1.14 (inactive) in assay [17].
In the case of `CCCCC(=C=CC[C@@H](O)c1ccc(OCCO)cc1)C[C@@H](O)c1cc(Cl)cc(Cl)c1O`, the composite z-score was 0.645 with Albumin (Bos taurus); 0.151 in assay [2]; -0.048 in assay [3]; 0.674 in assay [4]; 0.886 in assay [5]; 0.673 in [6]. The composite z-score was 0.661 in the assay with Sam68 (KHDRBS1); -0.101 in assay [7]; 0.486 in assay [8]; 0.155 in assay [9]; 0.597 in [10]; 0.507 in assay [11]. Also, the composite z-score in assay [12] was 0.556; in [13], 0.63; in assay [14], 0.594; with Lefty1 it was 0.255; in assay [16] it was 1.21. The composite Z-score in assay [1] was 0.0371 (inactive). The z-score is 1.28 in assay [15] and -3.02 (inactive) in assay [17].
As to `C=CC[C@@H](OC(=O)Nc1ccc(SC)cc1)c1ccc(OCCO)cc1`, the composite z-score is -0.733 with Albumin (Bos taurus); -0.267 in assay [2]; -0.179 in [3]; 0.758 in assay [4]; 1.99 in [5]; 0.105 in [6]. Moreover, the composite z-score in the assay on Sam68 (KHDRBS1) was 0.655; in assay [7] it was -2.01; in assay [8], -0.264; in assay [9], 2.42; in [10], -0.0392; in assay [11] it was -0.783. Also, the composite z-score in assay [12] is -1.58; in assay [13], -1.15; in assay [14] it was -0.991; with Lefty1, -0.763; in assay [16], -0.666. Moreover, in assay [1], the composite Z-score is 0.667 (inactive). In addition, the z-score in assay [15] is 0.844; in assay [17], -3.91 (inactive).
